3 compounds from PubChem BioAssay (EPA / NIEHS) can be followed below.

Structures are written as SMILES. Active and inactive are the calls of the source. Rule for the calls: active = hit-call score of the fitted dose curve at least 0.9, where 1 is the maximum; inactive = score below 0.9.

Settings in all cases: mRNA level, 48 h; actives raise or lower the signal
Read-out in assay [1]: CFLAR gene, CFLAR (gene 8837)
Kind of assay: LTEA_HepaRG_CFLAR: Life Technologies and Expression Analysis (LTEA) Assay for CFLAR gene using HepaRG (AID 2283455). Summed up:
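Differentiated HepaRG cells in serum-free induction medium were exposed 48 h in duplicate to eight half-log concentrations up to 100 uM in 0.5% DMSO; mRNA measured by TaqMan qRT-PCR, normalized to ACTB, GAPDH, POLR2A; bidirectional fitting versus DMSO.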

Read-out in assay [2]: Forkhead box O1 (FOXO1), FOXO1 (gene 2308)
Kind of assay: LTEA_HepaRG_FOXO1: Life Technologies and Expression Analysis (LTEA) Assay for Forkhead box O1 (FOXO1) using HepaRG (AID 2283456). Put shortly:
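Differentiated HepaRG cells, in serum-free induction medium with 0.5% DMSO, exposed 48 h in duplicate to 8-point half-log series from 100 uM. FOXO1 mRNA measured by TaqMan qRT-PCR, normalized to ACTB, GAPDH, POLR2A; bidirectional fit versus DMSO.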

Read-out in assay [3]: growth arrest and DNA damage 45 (GADD45A), GADD45A (gene 1647)
Kind of assay: LTEA_HepaRG_GADD45A: Life Technologies and Expression Analysis (LTEA) Assay for growth arrest and DNA damage 45 (GADD45A) using HepaRG (AID 2283458). Summed up: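 Differentiated HepaRG cells exposed 48 h in serum-free induction medium to 8 concentrations, top 100 uM in half-log steps, 0.5% DMSO. GADD45A mRNA quantified by qRT-PCR, normalized to ACTB, GAPDH and POLR2A; bidirectional fit versus DMSO.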

Read-out in assay [4]: Forkhead box O3 (FOXO3), FOXO3 (gene 2309)
The experiment in a line: LTEA_HepaRG_FOXO3: Life Technologies and Expression Analysis (LTEA) Assay for Forkhead box O3 (FOXO3) using HepaRG (AID 2283459). Summed up: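 Differentiated human HepaRG cells, 48 h post-plating, exposed in duplicate for 48 h in serum-free induction medium; 8-point half-log series from 100 uM in 0.5% DMSO. FOXO3 mRNA by TaqMan qRT-PCR, normalized to ACTB/GAPDH/POLR2A; bidirectional fit versus DMSO.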

Read-out in assay [5]: ABC Transporter (ABCB1), ABCB1 (gene 5243)
Kind of assay: LTEA_HepaRG_ABCB1: Life Technologies and Expression Analysis (LTEA) Assay for ABC Transporter (ABCB1) using HepaRG (AID 2283460). Put shortly: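 HepaRG cells exposed in duplicate for 48 h in serum-free induction medium to eight half-log concentrations up to 100 uM in 0.5% DMSO. ABCB1 mRNA quantified by qRT-PCR, normalised to ACTB, GAPDH and POLR2A; fitted bidirectionally versus DMSO.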

Read-out in assay [6]: growth arrest and DNA damage 45 (GADD45B), GADD45B (gene 4616)
The experiment in a line: LTEA_HepaRG_GADD45B: Life Technologies and Expression Analysis (LTEA) Assay for growth arrest and DNA damage 45 (GADD45B) using HepaRG (AID 2283461). Put shortly: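 Transcript level quantified by Fluidigm TaqMan qRT-PCR with three housekeeping genes for normalization, analyzed for up- or down-regulation against 0.5% DMSO. HepaRG cultures dosed 48 h at eight half-log concentrations up to 100 uM, duplicates.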

Read-out in assay [7]: ABC Transporter (ABCC3), ABCC3 (gene 8714)
The experiment in a line: LTEA_HepaRG_ABCC3: Life Technologies and Expression Analysis (LTEA) Assay for ABC Transporter (ABCC3) using HepaRG (AID 2283462). Summed up:
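Transcript level by TaqMan qRT-PCR, normalised to three housekeeping genes, fitted in both directions relative to vehicle. Chemicals tested in duplicate at eight half-log concentrations up to 100 uM for 48 h on HepaRG cells (0.5% DMSO).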

Read-out in assay [8]: ABC Transporter (ABCB11), ABCB11 (gene 8647)
Kind of assay: LTEA_HepaRG_ABCB11: Life Technologies and Expression Analysis (LTEA) Assay for ABC Transporter (ABCB11) using HepaRG (AID 2283463). Put shortly: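 Differentiated human HepaRG cells in serum-free induction medium, dosed in duplicate for 48 h. Eight-point half-log series from 100 uM in 0.5% DMSO; ABCB11 mRNA by qRT-PCR, normalized to ACTB, GAPDH, POLR2A, fitted bidirectionally versus DMSO.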

Read-out in assay [9]: ABC Transporter (ABCC2), ABCC2 (gene 1244)
The experiment in a line: LTEA_HepaRG_ABCC2: Life Technologies and Expression Analysis (LTEA) Assay for ABC Transporter (ABCC2) using HepaRG (AID 2283464). Summed up:
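Endpoint is ABCC2 transcript level from qRT-PCR, normalized to three housekeeping genes and fitted bidirectionally relative to DMSO. Human HepaRG cells received test chemical for 48 h at up to 100 uM (8 points, half-log steps, 0.5% DMSO), duplicate wells.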

Read-out in assay [10]: Broad substrate specificity ATP-binding cassette transporter ABCG2 (Homo sapiens) (UniProt Q9UNQ0)
The experiment in a line: LTEA_HepaRG_ABCG2: Life Technologies and Expression Analysis (LTEA) Assay for ABC Transporter (ABCG2) using HepaRG (AID 2283465). Summed up:
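Differentiated HepaRG cells were exposed for 48 h in serum-free induction medium to 8 half-log concentrations, top 100 uM, in 0.5% DMSO. ABCG2 mRNA was measured by qRT-PCR, normalized to ACTB, GAPDH and POLR2A, with bidirectional fitting versus DMSO.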

Read-out in assay [11]: ATP-citrate lyase (ACLY), ACLY (gene 47)
The experiment in a line: LTEA_HepaRG_ACLY: Life Technologies and Expression Analysis (LTEA) Assay for ATP-citrate lyase (ACLY) using HepaRG (AID 2283466). Summed up: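 Differentiated HepaRG cells exposed 48 h in serum-free induction medium to eight half-log concentrations up to 100 uM in 0.5% DMSO, duplicates. Transcript measured by Fluidigm TaqMan qRT-PCR, normalized to ACTB, GAPDH, POLR2A; bidirectional fit versus DMSO.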

Read-out in assay [12]: Peroxisomal acyl-coenzyme A oxidase 1 (ACOX1) gene, ACOX1 (gene 51)
The experiment in a line: LTEA_HepaRG_ACOX1: Life Technologies and Expression Analysis (LTEA) Assay for Peroxisomal acyl-coenzyme A oxidase 1 (ACOX1) gene using HepaRG (AID 2283467). Summed up: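 HepaRG cells, plated 48 h then switched to serum-free induction medium, were exposed in duplicate for 48 h to 8-point half-log concentrations up to 100 uM in 0.5% DMSO. ACOX1 mRNA was measured by qRT-PCR, normalized to ACTB/GAPDH/POLR2A, and fitted bidirectionally versus DMSO.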

Read-out in assay [13]: Alkaline Phosphatase, Placental (ALPP) gene, ALPP (gene 250)
Kind of assay: LTEA_HepaRG_ALPP: Life Technologies and Expression Analysis (LTEA) Assay for Alkaline Phosphatase, Placental (ALPP) gene using HepaRG (AID 2283468). Put shortly:
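ALPP transcript level, measured by qRT-PCR and normalized to three housekeeping genes (ACTB, GAPDH, POLR2A), after 48 h dosing of differentiated HepaRG in serum-free induction medium. Top concentration 100 uM with half-log dilutions (8 points, 0.5% DMSO, duplicates); bidirectional fitting relative to DMSO.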

Read-out in assay [14]: Bcl-2 (BAD) gene, BAD (gene 572)
Kind of assay: LTEA_HepaRG_BAD: Life Technologies and Expression Analysis (LTEA) Assay for Bcl-2 (BAD) gene using HepaRG (AID 2283469). Put shortly: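 Differentiated HepaRG cells were exposed in duplicate in 0.5% DMSO for 48 h to eight-point half-log concentrations up to 100 uM. BAD mRNA was measured by Fluidigm TaqMan qRT-PCR, normalized to ACTB, GAPDH and POLR2A, and fitted bidirectionally against DMSO.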

Read-out in assay [15]: Bcl-2 (BAX) gene, BAX (gene 581)
The experiment in a line: LTEA_HepaRG_BAX: Life Technologies and Expression Analysis (LTEA) Assay for Bcl-2 (BAX) gene using HepaRG (AID 2283470). Put shortly:
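Differentiated HepaRG cells exposed 48 h in serum-free induction medium, eight half-log concentrations from 100 uM, in duplicate, 0.5% DMSO vehicle. BAX mRNA by TaqMan qRT-PCR, normalised to ACTB, GAPDH and POLR2A.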

Read-out in assay [16]: Alpha-fetoprotein (AFP) gene, AFP (gene 174)
The experiment in a line: LTEA_HepaRG_AFP: Life Technologies and Expression Analysis (LTEA) Assay for Alpha-fetoprotein (AFP) gene using HepaRG (AID 2283472). Put shortly: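 Differentiated human HepaRG cells exposed 48 h in serum-free induction medium, 8-point half-log series from 100 uM in 0.5% DMSO, duplicate. AFP mRNA by qRT-PCR, normalized to ACTB, GAPDH, POLR2A; bidirectional fit vs DMSO.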

Read-out in the next assay: BCL2L11 (gene 10018)
The experiment in a line: LTEA_HepaRG_BCL2L11: Life Technologies and Expression Analysis (LTEA) Assay for Bcl-2 (BCL2L11) gene using HepaRG (AID 2283473). Put shortly:
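BCL2L11 transcript levels are measured by Fluidigm qRT-PCR, normalized to three housekeeping genes. HepaRG cultures were plated 48 h, then treated 48 h with test chemical (top 100 uM, half-log, 0.5% DMSO vehicle); curves were fitted bidirectionally against DMSO.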

Read-out in assay [17]: Apolipoprotein A-V (APOA5) gene, APOA5 (gene 116519)
Kind of assay: LTEA_HepaRG_APOA5: Life Technologies and Expression Analysis (LTEA) Assay for Apolipoprotein A-V (APOA5) gene using HepaRG (AID 2283474). Put shortly: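 APOA5 transcript levels were quantified by qRT-PCR, normalized to three housekeeping genes, after 48 h chemical treatment of HepaRG cells (8 points, 100 uM maximum, half-log steps, 0.5% DMSO). Curves fitted in both directions against vehicle.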

Read-out in assay [18]: adenosine kinase (ADK) gene, ADK (gene 132)
The experiment in a line: LTEA_HepaRG_ADK: Life Technologies and Expression Analysis (LTEA) Assay for adenosine kinase (ADK) gene using HepaRG (AID 2283471). Summed up: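 ADK expression quantified by qRT-PCR, normalised to three housekeeping genes, after 48 h exposure of HepaRG cells to eight concentrations (top 100 uM, half-log steps, duplicate, 0.5% DMSO). Up- or down-regulation fitted relative to vehicle.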

Broad substrate specificity ATP-binding cassette transporter ABCG2 (Homo sapiens), sequence (Q9UNQ0 whole entry, looked up): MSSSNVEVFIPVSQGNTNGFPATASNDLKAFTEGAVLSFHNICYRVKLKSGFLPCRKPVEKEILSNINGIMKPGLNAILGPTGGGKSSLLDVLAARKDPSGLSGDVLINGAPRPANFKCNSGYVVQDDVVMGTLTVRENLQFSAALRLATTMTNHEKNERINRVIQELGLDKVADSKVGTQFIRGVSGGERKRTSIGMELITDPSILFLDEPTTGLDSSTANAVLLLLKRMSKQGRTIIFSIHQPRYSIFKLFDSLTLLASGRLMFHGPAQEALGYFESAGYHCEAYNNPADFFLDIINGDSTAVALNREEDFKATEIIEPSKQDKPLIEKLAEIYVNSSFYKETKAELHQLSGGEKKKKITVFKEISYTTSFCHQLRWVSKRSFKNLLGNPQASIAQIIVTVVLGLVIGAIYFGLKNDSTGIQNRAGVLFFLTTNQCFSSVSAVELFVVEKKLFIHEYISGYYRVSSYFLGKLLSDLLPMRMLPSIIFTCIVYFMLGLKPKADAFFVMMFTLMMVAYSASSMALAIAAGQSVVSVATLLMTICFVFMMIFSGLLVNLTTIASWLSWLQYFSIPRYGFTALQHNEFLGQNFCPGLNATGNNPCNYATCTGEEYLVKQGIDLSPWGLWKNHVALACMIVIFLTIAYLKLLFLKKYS

Turning to `C[C@]12CC[C@@H]3c4ccc(O)cc4CC[C@H]3[C@@H]1CC[C@H]2O`, the result in assay [1], in assay [2], in assay [3], in [4], in assay [5] and in assay [6] was inactive. Moreover, the compound was classed as inactive in [7], in assay [9], in assay [11], in [12], in [14] and in assay [15]. In the assay with BCL2L11 (gene 10018), the outcome was inactive. The AC50 (usually the concentration at which the activity in the assay is half-maximal) is 69 µM (active) in [8]; 5.42 µM (active) in assay [10]; 50 µM (active) in assay [13]; 75.7 µM (active) in assay [16]; 50 µM (active) in assay [17].
With `CN1C(=O)CC[C@H]1c1cccnc1`, the outcome in assay [1], in [2], in assay [3], in [4], in [5] and in assay [6] was inactive. The result in assay [7], in [8], in assay [9], in assay [10], in [11] and in [12] was inactive. For the same compound, the result (in assay [13]; in assay [14]; in [15]; in assay [16]; in the assay with BCL2L11 (gene 10018); in [17]) was inactive.
As to `Cc1occc1C(=O)Nc1ccc(C(=O)N2CCC(F)(F)/C(=C\C(=O)N3CCC(N4CCCCC4)CC3)c3ccccc32)cc1`, the AC50 in assay [1] is 31.2 µM (active); in assay [7], 47 µM (active); in assay [8], 44.5 µM (active); in assay [11] it was 53.2 µM (active); in assay [12], 31.2 µM (active); in assay [13] it was 46.7 µM (active). The figures for the AC50 in assay [16] and in assay [17] were 44.8 µM (active) and 39 µM (active), respectively. For the same compound, the result in assay [2], in assay [3], in assay [4], in assay [5], in assay [6] and in [9] was inactive. Also, the call (in assay [10]; in assay [14]; in [15]; in assay [18]; in the assay with BCL2L11 (gene 10018)) was inactive.
